Test [1] can be described thus: NCI Yeast Anticancer Drug Screen. Data for the rad50 strain (AID 155).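 Also: 0% = growth of vehicle-only cultures of the same strain.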 The settings on record: S. cerevisiae rad50 strain growth inhibition, active compounds read high. The procedure, abridged:
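Yeast carrying a defined DNA repair defect were exposed to test compounds, and growth was compared with vehicle-treated controls to give percent inhibition.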

Test [2] in a line: NCI Yeast Anticancer Drug Screen. Data for the mec2-1 strain (AID 157). The following applies: S. cerevisiae mec2-1 strain, active compounds read high. The gist of the method:
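Strain: mec2-1 (DNA repair/cell cycle alteration). Compound exposure, then growth measured; inhibition expressed relative to vehicle.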

The nature of test [3]: NCI Yeast Anticancer Drug Screen. Data for the sgs1 mgt1 strain (AID 161).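 Also: 0% = growth of cultures given vehicle only.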 The settings on record: S. cerevisiae sgs1 mgt1 strain, active compounds read high. The procedure, abridged:
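Mutant yeast exposed to compound; growth scored against vehicle-only wells.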

Test [4] can be described thus: NCI Yeast Anticancer Drug Screen. Data for the cln2 rad14 strain (AID 165).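 Also: 0% = growth equal to vehicle treated cultures.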 The settings on record: S. cerevisiae cln2 rad14 strain, active compounds read high. The gist of the method:
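Compounds are applied to the cln2 rad14 yeast strain, and growth is then compared with that of vehicle-treated cultures to give inhibition.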

Test [5] is described as follows: NCI Yeast Anticancer Drug Screen. Data for the bub3 strain (AID 167). The following applies: S. cerevisiae bub3 mutant strain, active compounds read high. The procedure, abridged:
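Compounds were applied to a genetically altered yeast strain carrying a cell-cycle control defect. Growth inhibition was scored against vehicle-treated controls.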

Test [6] is described as follows: NCI Yeast Anticancer Drug Screen. Data for the mlh1 rad18 strain (AID 175). The settings on record: S. cerevisiae mlh1 rad18 strain growth inhibition, active compounds read high. The procedure, abridged: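 Read-out is yeast growth inhibition, calculated against vehicle-only controls. The compound was applied to a strain engineered with DNA damage repair alterations.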

[7] abbreviates: at 5.0 µM (retest, dose inferred, filed as 0.5).
[8] abbreviates: at 50.0 µM (retest, dose inferred, filed as 5.0).

About 79,000 compounds went through this panel and 15% of them were active in at least one assay; those are over-represented in the sample as a whole. A number with no mark means an inactive call. Active and inactive are the calls of the source. Rule as the data show it: active = growth inhibition above about 70%; inactive = the rest.

Regarding `NC1CCCCC1N.O=S(=O)([O-])CCCN1CCOCC1.O=S(=O)([O-])CCCN1CCOCC1.[Pt+4]`, the growth inhibition in test [1] (setting [7]) is -12%; in test [1] (setting [8]), 89% (active); in test [1] (at 50.0 µM), 99% (active); in test [2] (setting [7]), -6%; in test [2] (setting [8]), 73% (active); in test [2] (at 50.0 µM) it was 98.9% (active). The growth inhibition is 0% in test [3] (setting [7]); 87% (active) in test [3] (setting [8]); 99% (active) in test [3] (at 50.0 µM); -14% in test [4] (setting [7]); 58% in test [4] (setting [8]); 99% (active) in test [4] (at 50.0 µM). Moreover, the growth inhibition in test [5] (setting [7]) was 10%; in test [5] (setting [8]) it was 92% (active); in test [5] (at 50.0 µM), 98.6% (active); in test [6] (setting [7]), 20%; in test [6] (setting [8]), 98% (active); in test [6] (at 50.0 µM), 99.2% (active).

As for `Oc1ccc(COCCBr)c2cccnc12`, the growth inhibition is 8% in test [1] (setting [7]); 98% (active) in test [1] (setting [8]); 98.8% (active) in test [1] (at 50.0 µM); -2% in test [2] (setting [7]); 99% (active) in test [2] (setting [8]); 99.5% (active) in test [2] (at 50.0 µM). Further, the growth inhibition in test [3] (setting [7]) is 4%; in test [3] (setting [8]), 99% (active); in test [3] (at 50.0 µM) it was 99.2% (active); in test [4] (setting [7]) it was 8%; in test [4] (setting [8]) it was 98% (active); in test [4] (at 50.0 µM), 98.5% (active). Moreover, the growth inhibition is 1% in test [5] (setting [7]); 98% (active) in test [5] (setting [8]); 99.2% (active) in test [5] (at 50.0 µM); 30% in test [6] (setting [7]); 99% (active) in test [6] (setting [8]); 99.2% (active) in test [6] (at 50.0 µM).

As to `CC(=O)N1OC2(C)c3ccccc3C1(C)c1ccccc12`, the growth inhibition in test [1] (setting [7]) is 99% (active); in test [1] (setting [8]) it was 94% (active); in test [1] (at 50.0 µM), 99.2% (active); in test [2] (setting [7]) it was 99% (active); in test [2] (setting [8]), 97% (active); in test [2] (at 50.0 µM) it was 99.4% (active). The growth inhibition is 99% (active) in test [3] (setting [7]); 96% (active) in test [3] (setting [8]); 97.9% (active) in test [3] (at 50.0 µM); 98% (active) in test [4] (setting [7]); 95% (active) in test [4] (setting [8]); 99.2% (active) in test [4] (at 50.0 µM). The growth inhibition in test [5] (setting [7]) was 99% (active); in test [5] (setting [8]) it was 96% (active); in test [5] (at 50.0 µM), 99.4% (active); in test [6] (setting [7]), 99% (active); in test [6] (setting [8]) it was 95% (active); in test [6] (at 50.0 µM), 99.1% (active).

For `Cc1ccc2[nH]c3c(c2c1)[n+]([O-])c1ccccc1[n+]3[O-]`, the growth inhibition was 5% in test [1] (setting [7]); 16% in test [1] (setting [8]); -17.4% in test [1] (at 50.0 µM); 3% in test [2] (setting [7]); -4% in test [2] (setting [8]); 35.5% in test [2] (at 50.0 µM). Besides, the growth inhibition is -8% in test [3] (setting [7]); -13% in test [3] (setting [8]); 5.8% in test [3] (at 50.0 µM); -4% in test [4] (setting [7]); -7% in test [4] (setting [8]); -22.5% in test [4] (at 50.0 µM). Further, the growth inhibition in test [5] (setting [7]) was -8%; in test [5] (setting [8]), -6%; in test [5] (at 50.0 µM), 37.3%; in test [6] (setting [7]), -6%; in test [6] (setting [8]), 7%; in test [6] (at 50.0 µM) it was -0.5%.

`COc1ccnc(-c2cc(OC)cc(/C(N)=N/O)n2)c1`: the growth inhibition is 2% in test [1] (setting [7]); 59% in test [1] (setting [8]); 96.8% (active) in test [1] (at 50.0 µM); -4% in test [2] (setting [7]); 83% (active) in test [2] (setting [8]); 93.1% (active) in test [2] (at 50.0 µM). For the same compound, the growth inhibition was -2% in test [3] (setting [7]); 63% in test [3] (setting [8]); 96% (active) in test [3] (at 50.0 µM); -5% in test [4] (setting [7]); 62% in test [4] (setting [8]); 93.8% (active) in test [4] (at 50.0 µM). The growth inhibition in test [5] (setting [7]) was -3%; in test [5] (setting [8]), 54%; in test [5] (at 50.0 µM), 88.7% (active); in test [6] (setting [7]), -4%; in test [6] (setting [8]), 77% (active); in test [6] (at 50.0 µM), 96.8% (active).

In the case of `O=S(=O)(N=S(c1ccc(Cl)cc1)c1ccc(Cl)cc1)c1ccccc1`, the growth inhibition in test [1] (setting [7]) was 0%; in test [1] (setting [8]) it was 10%; in test [1] (at 50.0 µM), 49.2%; in test [2] (setting [7]) it was -8%; in test [2] (setting [8]), 5%; in test [2] (at 50.0 µM), -14.4%. For the same compound, the growth inhibition in test [3] (setting [7]) is -1%; in test [3] (setting [8]), 12%; in test [3] (at 50.0 µM), 4.5%; in test [4] (setting [7]), 9%; in test [4] (setting [8]) it was 28%; in test [4] (at 50.0 µM), -32.4%. Further, the growth inhibition in test [5] (setting [7]) is 5%; in test [5] (setting [8]), 19%; in test [5] (at 50.0 µM) it was 27.2%; in test [6] (setting [7]), 0%; in test [6] (setting [8]), 10%; in test [6] (at 50.0 µM) it was 12.8%.

With `CCCCCCCCCCCC(=O)OCCOC(=O)CCCCCCCCCCC`, the growth inhibition was -8% in test [1] (setting [7]); -5% in test [1] (setting [8]); -5.95% in test [1] (at 50.0 µM); -1% in test [2] (setting [7]); -12% in test [2] (setting [8]); -11.3% in test [2] (at 50.0 µM). Also, the growth inhibition in test [3] (setting [7]) was -22%; in test [3] (setting [8]), -7%; in test [3] (at 50.0 µM), -20.6%; in test [4] (setting [7]), 1%; in test [4] (setting [8]) it was -5%; in test [4] (at 50.0 µM), -4%. The growth inhibition in test [5] (setting [7]) is 2%; in test [5] (setting [8]), -12%; in test [5] (at 50.0 µM) it was -3.35%; in test [6] (setting [7]), 3%; in test [6] (setting [8]), -6%; in test [6] (at 50.0 µM), 7.4%.

For `CCOC1(OCC)Cc2nc3ccccc3cc21`, the growth inhibition is 4% in test [1] (setting [7]); 94% (active) in test [1] (setting [8]); 96.7% (active) in test [1] (at 50.0 µM); -2% in test [2] (setting [7]); 96% (active) in test [2] (setting [8]); 96.8% (active) in test [2] (at 50.0 µM). In addition, the growth inhibition is 2% in test [3] (setting [7]); 96% (active) in test [3] (setting [8]); 95.5% (active) in test [3] (at 50.0 µM); 0% in test [4] (setting [7]); 91% (active) in test [4] (setting [8]); 92.5% (active) in test [4] (at 50.0 µM). The growth inhibition in test [5] (setting [7]) is -2%; in test [5] (setting [8]), 93% (active); in test [5] (at 50.0 µM) it was 96.7% (active); in test [6] (setting [7]), 3%; in test [6] (setting [8]) it was 95% (active); in test [6] (at 50.0 µM) it was 97.2% (active).

As for `Cc1ccc([S@](=O)c2occc2C=O)cc1`, the growth inhibition in test [1] (setting [7]) is 37%; in test [1] (setting [8]), 88% (active); in test [1] (at 50.0 µM), 74.5% (active); in test [2] (setting [7]), 29%; in test [2] (setting [8]), 98% (active); in test [2] (at 50.0 µM), 88.5% (active). Further, the growth inhibition was 38% in test [3] (setting [7]); 98% (active) in test [3] (setting [8]); 84.5% (active) in test [3] (at 50.0 µM); 23% in test [4] (setting [7]); 43% in test [4] (setting [8]); 13.4% in test [4] (at 50.0 µM). Moreover, the growth inhibition in test [5] (setting [7]) was 43%; in test [5] (setting [8]), 98% (active); in test [5] (at 50.0 µM), 62.6%; in test [6] (setting [7]), 41%; in test [6] (setting [8]) it was 96% (active); in test [6] (at 50.0 µM) it was 88.2% (active).

The record behind these values is PubChem BioAssay (NCI).
